Rows were chosen to be rich in hits. Some 11% of all compounds tested hit in one or more screens of this group.
Pf growth 48h = P. falciparum growth inhibition at 48 hours (one generation) | P. falciparum luciferase growth in erythrocytes, 48 h | Potency, µM (doses to about 28.7 µM), without a hit: top-dose activity change, negative = inhibition, actives largely listed as inhibitors | hit rate 5.9% among 310,000 | AID 504832; note: % is set by controls: 0 for no effect and ±100 for the full control effect
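First compound was added to culture medium, then infected red cells at 0.1% parasitemia and 2% hematocrit (final). After incubation at 37 C under 5% CO2, luciferase detection reagent was dispensed and light output recorded.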
Pf growth 96h = inhibits malaria parasite growth, 96 h; P. falciparum luciferase reporter growth, 96 h; Potency, µM (doses to about 28.7 µM), inactives show top-dose activity change, negative = inhibition, hits mostly inhibitors; hit rate 6.9% among 320,000; AID 504834; note: % is set by controls: 0 for no effect and ±100 for the full control effect
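Erythrocytes infected with luciferase-expressing P. falciparum were dispensed at 2% hematocrit and 0.05% parasitemia (final), then incubated with compounds 96 hours at 37 C in 5% CO2. Luminescence after detection reagent addition reported growth.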
HCV inhibitor = HCV inhibition | Potency, µM (top dose mostly 41.8 µM), without a hit: at the top dose activity change, negative = inhibition, hits mostly inhibitors | AID 651820 | hit rate 3.4% among 340,000 | Huh7.5.1 HCVcc-Cre infection, luciferase reporter, 44 h; note: % is set by controls: 0 for no effect and ±100 for the full control effect
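Cells (1,000/well) were plated 4 h before compound, then infected with HCVcc-Cre virus (~0.5 moi). After 44 h further culture, infection was read as luciferase luminescence following a 15 min substrate incubation at room temperature.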
VACV Venus inh = vaccinia inhibition (Venus reporter); Vaccinia virus Venus reporter expression, fluorescence; Potency, µM (series often up to 36.5 µM), for inactives: at the top dose activity change, negative = inhibition, usual class: inhibitors; hit rate 0.46% among 330,000; AID 720580; calls by dose curve; tested in A549 cells; note: % is set by controls: 0 for no effect and ±100 for the full control effect; nearly all actives have a fitted effect of over 30% in size
VACV mCherry inh = vaccinia inhibition (mCherry reporter); hit rate 0.63% among 310,000; Potency, µM (doses to about 36.5 µM), for the others: at the highest dose activity change, negative = inhibition, hits mostly inhibitors; Vaccinia virus mCherry reporter infection, fluorescence; calls by dose curve; tested in A549 cells; note: % is set by controls: 0 for no effect and ±100 for the full control effect; nearly all actives have a fitted effect of over 35% in size
NS1 inh = blocks influenza NS1 protein function | Potency, µM (highest dose often 46.1 µM), for inactives: at the highest dose activity, positive = more growth | hit rate 0.4% among 270,000 | AID 2326; calls by dose curve; note: actives are rising curves; nearly all actives have a fitted effect of over 50% in size
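In this qHTS, NS1 from influenza A is expressed in budding yeast, where it slows growth. Cells are switched from glucose to 2% galactose medium (pH 6.0, -URA), treated with compound, and growth recovery is read at OD600.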
* = called active by the depositor; i = inactive; ? = inconclusive; · = not tested or not shown; [ ] = remark or other dose. Unless noted, calls come from the whole dose curve; as a rule, active = well fitted inhibition curve with a large enough effect; inconclusive = small, poorly fitted or top-dose-only effect, or another doubt; inactive = no such curve, though single readings can be large or run the other way. Potency is the fitted concentration of half-maximal effect.

SMILES	Pf growth 48h	Pf growth 96h	HCV inhibitor	VACV Venus inh	VACV mCherry inh	NS1 inh
O=C(CSc1nc(C2CC2)nc2sc3c(c12)CCCC3)NCc1ccco1	27%	16%	4%	-9%	-11%	1%
CN(c1ccccc1)S(=O)(=O)c1cccc(C(=O)Nc2ccc(N3CCOCC3)cc2)c1	?	?	10µM*	-27%	i	·
COc1cc(NC(=O)c2ccno2)cc(C(=O)Nc2cccc(C(F)(F)F)c2)c1	?	?	?	-11%	-26%	-3%
Cc1ccc(OCC(=O)Nc2ccc(F)cc2)c([N+](=O)[O-])n1	348%	315%	-8%	-11%	i	6%
C=C(C)C(O)Cc1c(OC)ccc(C(=O)/C=C/c2ccc(O)cc2)c1O (stereo not drawn)	·	·	?	7%	-12%	·
Cc1ccc(-c2nnn(CC(=O)N(CC(=O)NC(C)C)c3cnc4ccccc4c3)n2)o1	-5%	-1%	-3%	-13%	?	0%
CCN(CC)C(=O)CSc1nc(C)cc(C)c1C#N	-2%	95%	5%	-14%	i	·
O=C(NCc1ccccc1)c1noc2c1CCCCC2	154%	9.3µM*	·	-27%	?	-46%
COc1cc(-c2nc3c(c(C)nn3-c3ccccc3)c3cc(OC)c(OC)cc23)ccc1O	2.9µM*	?	?	-16%	·	12%
COc1cc(NC(=O)C2=C(N3CCOCC3)/C(=C\c3ccc(N(C)C)cc3)CCC2)cc(OC)c1OC	15µM*	?	6.3µM*	?	?	18%
COc1cccc(C(=O)Nc2ccc(S(=O)(=O)N3CCCCC3)cc2)c1OC	12µM*	5.2µM*	?	?	?	-9%
CCOC(=O)c1c(C)[nH]c(C(=O)OCC(=O)Nc2sccc2C(N)=O)c1C	4.7µM*	?	2.8µM*	?	-16%	·
Cc1cc(Cl)c(S(=O)(=O)N2CCCCCC2)cc1OCC(=O)NC1CCCCC1	·	0.059µM*	-2%	·	·	-11%
CN1CCN(c2ccc(NC(=O)COc3cccc4ccccc34)cc2)CC1	?	?	-18%	4%	?	13%
COc1ccccc1NS(=O)(=O)c1cc([N+](=O)[O-])ccc1N/N=C/c1c[nH]c2ccccc12	?	·	16µM*	·	·	4%
CN(C(=O)COc1ccc(Cl)cc1Cl)c1nnc(C23CC4CC(CC(C4)C2)C3)s1	?	13µM*	13%	-23%	-8%	7%
CCCC1S/C(=N/N=C/c2ccc(OC)cc2)N(Cc2ccc(OC)cc2)C1=O (stereo not drawn)	?	10µM*	-11%	·	·	30%
O=C(NCc1ccc2c(c1)OCO2)c1nc(Cn2cc([N+](=O)[O-])cn2)no1	9%	24%	21%	-5%	2%	-10%
CCn1c(SCC(=O)Nc2cccc(C)c2)nc2c(c1=O)SC(C)C2 (stereo not drawn)	?	13µM*	?	-6%	6%	-121%
CC(C)(C)C(=O)N1CCN(c2ncnc3scc(-c4ccccc4)c23)CC1	·	13µM*	?	-23%	-23%	1%
COc1ccccc1CNC(=O)CSc1nnc(C)c2c(C)n(-c3ccccc3)nc12	·	·	·	-11%	-9%	·
Cc1ccc(S(=O)(=O)Nc2ncnc3sc(C)c(C)c23)cc1	0%	-4%	-16%	-9%	-15%	·
O=C(/C=C/c1ccc(Br)o1)NC(c1ccccc1)c1ccccc1	12µM*	?	-14%	-1%	i	0%
O=[N+]([O-])c1c(Nc2ccc(O)cc2)cc(Cl)c2nonc12	·	-24%	7.1µM*	?	?	-100%
COc1ccc(O)c(/C=C2/SC(=S)N(Cc3ccccc3)C2=O)c1	?	35%	14%	·	·	?
SMILES	Pf growth 48h	Pf growth 96h	HCV inhibitor	VACV Venus inh	VACV mCherry inh	NS1 inh
CCCn1c(SCC(=O)NC2CCCc3ccccc32)n[nH]c1=O (stereo not drawn)	0%	0%	8%	-4%	-15%	9%
Cc1sc(NC(=O)c2ccco2)nc1-c1ccccc1	28%	157%	14µM*	-17%	·	-40%
Cc1[nH]c2ccc(C(=O)OC(C)C(=O)NC3CCCCC3C)cc2c1C (stereo not drawn)	4.7µM*	?	22µM*	·	·	·
CCCc1ccc(C(O)c2ncc(-c3cccc(F)c3)[nH]2)cc1 (stereo not drawn)	·	·	·	-19%	?	·
COCCCNC(=O)CN(c1cc(Cl)ccc1OC)S(=O)(=O)c1ccc(C)c([N+](=O)[O-])c1	?	233%	13%	-6%	?	0%
CCOC(=O)NCc1ccc(S(=O)(=O)Nc2ccccc2C)cc1	·	13µM*	-1%	·	·	-2%
NCC(c1ccc(Cl)cc1Cl)c1c[nH]c2ccccc12 (stereo not drawn)	?	?	?	-10%	?	1%
CCN(C(=O)c1cccc(NC(=O)c2ccccc2)c1)C1CCCCC1	-7%	?	?	-25%	-6%	-7%
O=C1NCCCC1C(=O)Nc1cccc(C(F)(F)F)c1 (stereo not drawn)	-20%	-5%	23%	-19%	·	-6%
COC(=O)[C@@H]1CC[C@H](C)[C@@H](c2ccc(C)cc2)N1C(=O)c1ccc(/C=N/O[C@@H](C)c2cn([C@H](CO)Cc3ccccc3)nn2)cc1	3.7µM*	4.7µM*	-9%[8.37 µM]	·	·	29%
Cc1c(C)n(Cc2ccccc2)c2ncnc(NCCO)c12	?	-7%	8%	-16%	i	5%
COc1ccc(-c2cc(-c3cccs3)c(C#N)c(SCC(=O)NCc3ccccc3OC)n2)cc1	2.3µM*	10µM*	?	8%	-5%	-6%
COc1cccc(C2C(C(=O)c3ccco3)=C(O)C(=O)N2CCN(C)C)c1OC (stereo not drawn)	0%	116%	14%	-8%	-15%	3%
Cc1onc(-c2c(Cl)cccc2Cl)c1C(=O)NC1CCCCC1	-26%	1%	13µM*	-11%	-10%	2%
C=CCNC(=S)N1CCN(c2ccc([N+](=O)[O-])cc2)CC1	1.7µM*	?	-27%	-24%	?	-2%
Cc1cc(=O)[nH]c(N2CCCC2)n1	-4%	12µM*	-3%	-3%	·	-1%
Cc1ccc(CNC(=O)c2c(Nc3ccccc3C)sc(C(=O)c3ccc(F)cc3)c2N)cc1	·	·	·	?	11µM*	·
COCCNCC1C(Oc2ccc(Cl)cc2)C(=O)N1c1ccccc1C (stereo not drawn)	?	188%	5%	-20%	i	·
CCc1ccc(C(C(=O)NC2CCCC2)N(CCOC)C(=O)CCC(=O)Nc2cc(C)on2)cc1 (stereo not drawn)	-2%	4%	13%	-19%	-17%	-8%
